The source of these data is the supplement of paper PMC8540655.

A number with no mark means an inactive call.

One assay relates to Aedes aegypti larvae. In words: larval motility relative to same well at 0 h (fraction); higher = more motile (less active compound), active = 0.4 or less. To be noted: 10 µM; 2 h. How it is done: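 MMV Pandemic Response Box compounds were tested at 10 µM (1% v/v DMSO) on Aedes aegypti larvae (18-24 h after hatching, about 10 per well, 96-well plates). Motility was quantified with INVAPP (200-frame movies) at 0, 2 and 24 h. Each well's motility was divided by its own 0 h score, and the median of 3 independent screens is reported.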
In the case of `O=C(Cn1cnc2ccccc2c1=O)Nc1ccccc1`, the larval motility was 0.554.

`O=C(O)C[C@H]1CC[C@H](c2ccc(-c3ccc(Nc4ccc(C(F)(F)F)nc4)cn3)cc2)CC1`: the larval motility is 0.644.

For the compound `C[C@@H](NC(=O)c1cccc(-c2c[nH]c(-c3cc4ccccc4cn3)n2)c1)c1ccc(F)cc1`, the larval motility was 0.628.

As to `O=c1oc2ccc(Br)cc2cc1CSc1ncc[nH]1`, the larval motility was 0.806.

As for `Cc1ccccc1NC(=O)Nc1cccc([N+](=O)[O-])c1`, the larval motility is 1.19.

In the case of `[N-]=[N+]=N[C@H]1C[C@H](n2ccc(=O)[nH]c2=O)O[C@@H]1CO`, the larval motility was 1.11.

Take `Cc1cc(NS(=O)(=O)c2ccc(-c3ccc(F)cc3F)cc2)no1`: the larval motility is 0.769.

Consider `CC(C)/N=c1\cc2n(-c3ccc(Cl)cc3)c3ccccc3nc-2cc1Nc1ccc(Cl)cc1`, for which the larval motility is 0.957.

As for `O=C(NCc1cccc2ccccc12)c1cccs1`, the larval motility was 0.689.

In the case of `Cc1ncc([N+](=O)[O-])n1CC(C)O` (stereo not given), the larval motility is 1.43.

Consider `CCc1cc(O)c(Oc2ccc(C(N)=O)cc2F)cc1F`, for which the larval motility was 0.539.

As for `FC(F)(F)Oc1ccc(Nc2ccc3cccc(Cl)c3n2)cc1`, the larval motility was 0.563.

On to `Fc1cccc(Cl)c1C1CC(c2ccc(Cl)cc2)Nc2nnnn21` (stereo not given), for which the larval motility is 1.01.

In the case of `O=C(O)CCNC(=O)c1ccccc1`, the larval motility was 0.977.

Consider `CC1(C)Cc2c(C#N)c(SCCc3ccccc3)nc(N3CCOCC3)c2CO1`, for which the larval motility is 0.485.

`CC(=O)N1CCN(c2ccc(OCC3COC(Cn4ccnc4)(c4ccc(Cl)cc4Cl)O3)cc2)CC1` (stereo not given): the larval motility was 0.527.

As for `Cc1cc(-c2ccccc2)c(C(=O)C(=O)Nc2ccc(N3CCN(c4ncc(F)cn4)CC3)cc2)n1C`, the larval motility was 0.636.

As for `CC(C)(C)NC(=O)N[C@H](C(=O)N1C[C@H]2[C@@H]([C@H]1C(=O)NC(CC1CCC1)C(=O)C(N)=O)C2(C)C)C(C)(C)C` (stereo not given in full), the larval motility was 0.758.

With `c1cc(CN2CCCNCCNCCCNCC2)ccc1CN1CCCNCCNCCCNCC1`, the larval motility was 0.964.

On to `Nc1nc(O)c2ncn(COC(CO)CO)c2n1`, for which the larval motility was 1.05.

Staying with this assay, now noted: 10 µM; 24 h.
With `O=C(Cn1cnc2ccccc2c1=O)Nc1ccccc1`, the larval motility is 0.782.

`O=C(O)C[C@H]1CC[C@H](c2ccc(-c3ccc(Nc4ccc(C(F)(F)F)nc4)cn3)cc2)CC1`: the larval motility is 0.489.

Take `C[C@@H](NC(=O)c1cccc(-c2c[nH]c(-c3cc4ccccc4cn3)n2)c1)c1ccc(F)cc1`: the larval motility was 0.997.

For `O=c1oc2ccc(Br)cc2cc1CSc1ncc[nH]1`, the larval motility is 0.972.

For the compound `Cc1ccccc1NC(=O)Nc1cccc([N+](=O)[O-])c1`, the larval motility is 1.34.

`[N-]=[N+]=N[C@H]1C[C@H](n2ccc(=O)[nH]c2=O)O[C@@H]1CO`: the larval motility is 0.881.

`Cc1cc(NS(=O)(=O)c2ccc(-c3ccc(F)cc3F)cc2)no1`: the larval motility is 0.77.

On to `CC(C)/N=c1\cc2n(-c3ccc(Cl)cc3)c3ccccc3nc-2cc1Nc1ccc(Cl)cc1`, for which the larval motility was 0.786.

Consider `O=C(NCc1cccc2ccccc12)c1cccs1`, for which the larval motility was 0.669.

Take `Cc1ncc([N+](=O)[O-])n1CC(C)O` (stereo not given): the larval motility was 1.55.

With `CCc1cc(O)c(Oc2ccc(C(N)=O)cc2F)cc1F`, the larval motility is 0.942.

On to `FC(F)(F)Oc1ccc(Nc2ccc3cccc(Cl)c3n2)cc1`, for which the larval motility is 0.29 (active).

On to `Fc1cccc(Cl)c1C1CC(c2ccc(Cl)cc2)Nc2nnnn21` (stereo not given), for which the larval motility is 1.08.

Take `O=C(O)CCNC(=O)c1ccccc1`: the larval motility is 1.03.

As for `CC1(C)Cc2c(C#N)c(SCCc3ccccc3)nc(N3CCOCC3)c2CO1`, the larval motility was 1.28.

`CC(=O)N1CCN(c2ccc(OCC3COC(Cn4ccnc4)(c4ccc(Cl)cc4Cl)O3)cc2)CC1` (stereo not given): the larval motility is 1.14.

With `Cc1cc(-c2ccccc2)c(C(=O)C(=O)Nc2ccc(N3CCN(c4ncc(F)cn4)CC3)cc2)n1C`, the larval motility was 0.529.

Regarding `CC(C)(C)NC(=O)N[C@H](C(=O)N1C[C@H]2[C@@H]([C@H]1C(=O)NC(CC1CCC1)C(=O)C(N)=O)C2(C)C)C(C)(C)C` (stereo not given in full), the larval motility is 0.813.

In the case of `c1cc(CN2CCCNCCNCCCNCC2)ccc1CN1CCCNCCNCCCNCC1`, the larval motility was 0.915.

On to `Nc1nc(O)c2ncn(COC(CO)CO)c2n1`, for which the larval motility was 0.821.
